33 compounds from the supplement of paper PMC10811239 can be followed below.

Assay [1] deals with LEGO organoid PTCC (PTEN-/-; TP53-/-; CDKN2A-/-; CDKN2B-/-). Briefly: bioluminescence (viable cell) signal fold change after vs before treatment, normalised to DMSO (ratio); higher = more tumour cell growth / less inhibition. As to conditions: 10 µM; treatment time 6 days. As for the experimental part: (§1)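 Luc2-labelled iPSC-derived glioblastoma-like organoids (LEGOs, genotypes PT = PTEN-/-;TP53-/-, PTCC = plus CDKN2A/B-/-, PTN = plus NF1-/-) were treated with 10 uM drug for 6 days (applied every other day) at 37 C. Bioluminescence imaging was done before treatment and 2 days after the last dose. BLI signals were normalised to the DMSO control on the same day and then to the pre-treatment signal (N=3).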

Assay [2] relates to LEGO organoid PTN (PTEN-/-; TP53-/-; NF1-/-). The description is as above. Particulars: 10 µM; treatment time 6 days. As for the experimental part: as §1

For the compound `Cl.O=C1CN2Cc3c(ccc(Cl)c3Cl)NC2=N1` [Anagrelide hydrochloride], the bioluminescence in assay [1] amounted to 0.834; in assay [2], 1.

With `Cc1cc(C)cc(OCC2CNC(=O)O2)c1` (stereo unspecified) [Metaxalone], the bioluminescence in assay [1] was found to be 1.35; in assay [2], 1.62.

Consider `Cc1[nH]c(=O)c(C#N)cc1-c1ccncc1` [Milrinone], for which the bioluminescence in assay [1] worked out at 1.63; in assay [2] it was 1.34.

Take `Nc1ncnc2c1ncn2[C@@H]1O[C@H](CO)[C@@H](O)[C@H]1OP(=O)(O)O` [Adenosine-2'-monophosphate]: the bioluminescence in assay [1] stood at 1.96; in assay [2] it was 1.26.

On to `N#Cc1ccc2[nH]cc(CCCCN3CCN(c4ccc5oc(C(N)=O)cc5c4)CC3)c2c1` [Vilazodone], for which the bioluminescence in assay [1] is 1.83; in assay [2] it was 0.898.

With `Cl.Cc1ccsc1\C(=C\CCN1CCC[C@H](C1)C(O)=O)c1sccc1C` [Tiagabine hydrochloride], the bioluminescence in assay [1] was found to be 2.4; in assay [2] it was 0.83.

Consider `CC/C(=C(/CC)c1ccc(O)cc1)c1ccc(O)cc1` [Diethylstilbestrol], for which the bioluminescence in assay [1] worked out at 0.673; in assay [2], 2.47.

Regarding `Cc1cc2c(s1)Nc1ccccc1N=C2N1CCN(C)CC1` [Olanzapine], the bioluminescence in assay [1] turned out to be 0.712; in assay [2], 1.81.

Consider `Cc1cn(-c2cc(NC(=O)c3ccc(C)c(Nc4nccc(-c5cccnc5)n4)c3)cc(C(F)(F)F)c2)cn1` [Nilotinib], for which the values for the bioluminescence in assay [1] and in assay [2] were 1.4 and 3.9, respectively.

Turning to `C[C@H]1[C@H](NC(=O)/C(=N\OC(C)(C)C(=O)O)c2csc(N)n2)C(=O)N1S(=O)(=O)O` [Aztreonam], the results for the bioluminescence in assay [1] and in assay [2] were 0.795 and 1.4, respectively.

Regarding `CC/C(=C(\c1ccccc1)c1ccc(OCCN(C)C)cc1)c1ccccc1.O=C(O)CC(O)(CC(=O)O)C(=O)O` [Tamoxifen Z-isomer citrate], the bioluminescence in assay [1] was 1.41; in assay [2], 6.34.

Take `C[C@]12CCC3=C4CCC(=O)C=C4CC[C@H]3[C@@H]1CC[C@@]2(O)CC#N` [Dienogest]: the figures for the bioluminescence in assay [1] and in assay [2] were 3.61 and 0.658, respectively.

In the case of `CC[C@@H]1/C=C(\C)C[C@H](C)C[C@H](OC)[C@H]2O[C@@](O)(C(=O)C(=O)N3CCCC[C@H]3C(=O)O[C@H](/C(C)=C/[C@@H]3CC[C@H](Cl)[C@H](OC)C3)[C@H](C)[C@@H](O)CC1=O)[C@H](C)C[C@@H]2OC` [Pimecrolimus], the bioluminescence in assay [1] turned out to be 0.535; in assay [2], 0.347.

For the compound `O=c1[nH]c(=O)n(C2CCCO2)cc1F` (stereo unspecified) [Tegafur], the values for the bioluminescence in assay [1] and in assay [2] were 1.14 and 0.727, respectively.

In the case of `Cc1nc2n(c(=O)c1CCN1CCC(c3noc4cc(F)ccc34)CC1)CCCC2` [Risperidal], the bioluminescence stood at 1.93 in assay [1] and 1.31 in assay [2].

For `CN(C)CCc1c[nH]c2ccc(CS(=O)(=O)N3CCCC3)cc12.O=C(O)CC(O)C(=O)O` [Almotriptan Malate], the bioluminescence in assay [1] was 0.868; in assay [2], 0.959.

Take `Nc1cccc2c1C(=O)N(C1CCC(=O)NC1=O)C2=O` (stereo unspecified) [Pomalidomide]: the bioluminescence in assay [1] worked out at 2.56; in assay [2], 1.12.

In the case of `CCOC(=O)C1=C(C)NC(C)=C(C(=O)OC)C1c1cccc(Cl)c1Cl` (stereo unspecified) [Felodipine], the bioluminescence in assay [1] was 1.16; in assay [2] it was 1.04.

With `Nc1nc2c(ncn2COCCO)c(=O)[nH]1` [Aciclovir], the bioluminescence amounted to 2.16 in assay [1] and 4.45 in assay [2].

For the compound `CN(C)CCc1c[nH]c2ccc(C[C@H]3COC(=O)N3)cc12` [Zolmitriptan], the bioluminescence was 1.52 in assay [1] and 1.34 in assay [2].

As to `COCCCC/C(=N\OCCN)c1ccc(C(F)(F)F)cc1.O=C(O)/C=C\C(=O)O` [Fluvoxamine maleate], the bioluminescence in assay [1] came out at 0.792; in assay [2], 1.47.

Consider `CC(C)(Sc1cc(C(C)(C)C)c(O)c(C(C)(C)C)c1)Sc1cc(C(C)(C)C)c(O)c(C(C)(C)C)c1` [Probucol], for which the bioluminescence in assay [1] amounted to 0.73; in assay [2] it was 0.748.

As for `Nc1ccn([C@@H]2CS[C@H](CO)O2)c(=O)n1` [Lamivudine], the bioluminescence in assay [1] was 0.674; in assay [2], 1.2.

For `NCCS(=O)(=O)O` [Taurine], the bioluminescence amounted to 0.71 in assay [1] and 0.673 in assay [2].

Consider `Nc1nc2c(ncn2COC(CO)CO)c(=O)[nH]1` [Ganciclovir], for which the bioluminescence stood at 1.62 in assay [1] and 2.38 in assay [2].

Consider `CCCC(CCC)C(=O)[O-].[Na+]` [Valproic acid sodium salt], for which the figures for the bioluminescence in assay [1] and in assay [2] were 1.23 and 2.43, respectively.

Consider `COc1ccccc1OCC(O)COC(N)=O` (stereo unspecified) [Methocarbamol], for which the bioluminescence in assay [1] is 1.84; in assay [2], 2.82.

In the case of `CCC(CC)O[C@@H]1C=C(C(=O)O)C[C@H](N)[C@H]1NC(C)=O` [Oseltamivir acid], the bioluminescence in assay [1] was determined as 0.404; in assay [2] it was 1.58.

`Cl.OC[C@H]1NC[C@H](O)[C@@H](O)[C@H]1O` [Migalastat hydrochloride]: the bioluminescence in assay [1] came to 0.51; in assay [2], 0.719.

Take `NC(=O)c1cn(Cc2c(F)cccc2F)nn1` [Rufinamide]: the bioluminescence in assay [1] is 2.69; in assay [2], 1.

`Clc1ccc(COC(Cn2ccnc2)c2ccc(Cl)cc2Cl)c(Cl)c1.O=[N+]([O-])O` (stereo unspecified) [Miconazole nitrate]: the results for the bioluminescence in assay [1] and in assay [2] were 0.22 and 1.21, respectively.

On to `N[C@@H](CC(=O)O)C(=O)O` [L-Aspartic acid], for which the values for the bioluminescence in assay [1] and in assay [2] were 1.1 and 0.451, respectively.

Take `C[N+](C)(C)CCO.[Cl-]` [Choline chloride]: the bioluminescence in assay [1] was 0.614; in assay [2], 2.09.
